# From PubChem BioAssay (NCI)
# Compounds without any hit were thinned out: in the full panel of roughly 83,000, 20% have a hit.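 Single-dose data. Exposure time 48 hours. Values below 10 considered active.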 Values without a mark were called inactive. The source made the active and inactive calls.
# Experiments:
# Experiment in all cases: NCI-60 one-dose screen, 48 h (100 = growth as untreated, 0 = no growth, -100 = all killed)
# Conditions in all cases: 10 µM unless noted
# SR leukemia = test system: SR leukemia
# RPMI-8226 leukemia = test system: RPMI-8226 leukemia
# OVCAR-8 ovarian = test system: OVCAR-8 ovarian
# OVCAR-5 ovarian = test system: OVCAR-5 ovarian
# OVCAR-4 ovarian = test system: OVCAR-4 ovarian
# SK-OV-3 ovarian = test system: SK-OV-3 ovarian
# IGROV1 ovarian = test system: IGROV1 ovarian
# OVCAR-3 ovarian = test system: OVCAR-3 ovarian
# HS 578T breast = test system: HS 578T breast
# NCI/ADR-RES ovarian = test system: NCI/ADR-RES ovarian
Compound,growth (SR leukemia),growth (RPMI-8226 leukemia),growth (OVCAR-8 ovarian),growth (OVCAR-5 ovarian),growth (OVCAR-4 ovarian),growth (SK-OV-3 ovarian),growth (IGROV1 ovarian),growth (OVCAR-3 ovarian),growth (HS 578T breast),growth (NCI/ADR-RES ovarian)
C=C(C)[C@@H]1CC[C@]2(C(=O)O)CC[C@]3(C)[C@H](CC[C@@H]4[C@@]5(C)C[C@@H](CC#Cc6ccc(C(C)=O)s6)[C@H](O)C(C)(C)[C@@H]5CC[C@]43C)[C@@H]12,78.3%,40%,38.4%,98%,33.6%,27.7%,89.1%,58.4%,73.1%,76.3%
COc1ccc(NC(=O)Cn2c(=O)sc3c(-c4ccc(Cl)cc4)cc(-c4ccc(Cl)cc4)nc32)cc1,63.3%,116%,107%,111%,98.3%,102%,92.3%,115%,108%,89.2%
CCCCCCCCCCCCNC(=O)N[C@H](C(=O)N[C@H]1/C=C/CCNC(=O)/C=C/[C@H](C)NC1=O)C(C)C,-22.7% (active),41.1%,11.5%,-83.7% (active),3.35% (active),-42.6% (active),-32.9% (active),-44.3% (active),49.5%,94.4%
CC(C)CCSc1nc(Nc2ccccc2)c(C#N)c(-c2ccc(F)cc2)n1,37.4%,50%,42.2%,83.8%,-18% (active),67.2%,33.5%,28.8%,49.5%,56.8%
CC(SC(C)C(=O)N/N=C/c1cccc(Cl)c1)C(=O)N/N=C\c1cccc(Cl)c1 (stereo not given),15.8%,64.4%,68.1%,115%,-11.1% (active),90.5%,70.3%,-30.2% (active),86%,94.5%
C[Si](C)(C)C(c1ccccc1)c1ccccc1,86.8%,91.6%,102%,110%,109%,98.4%,97.1%,113%,98.9%,98.9%
COc1ccc2c(c1)C1=NN(C(=O)CO)[C@H](c3ccc(OC(F)(F)F)cc3)[C@@H]1CC2,69.2%,42.9%,98%,108%,89.5%,96.3%,72.3%,88.6%,85.7%,85.5%
OCCN(CCO)c1ccc2ccccc2c1,104%,110%,104%,98.8%,104%,98.3%,93.7%,103%,105%,98.7%
CCNC(=O)c1ccc2c(c1)nc(-c1ccc(Cl)cc1)n2-c1cc(C(C)(C)C)[nH]n1,-11.8% (active),76.5%,77.1%,63.9%,70.9%,26.9%,47.7%,21.5%,59.7%,9.67% (active)
CS(=O)(=O)c1ccc(C(=O)N/N=C/c2ccccc2Cl)cc1,92.5%,115%,97.1%,109%,95.9%,88.3%,107%,103%,98.1%,106%
COc1cc(OC)c2sc(-c3ccc(-n4cncc4-c4ccc(OC)c(N)c4)cc3)nc2c1,73.8%,51.8%,84.3%,101%,78%,123%,98.2%,77.4%,94.1%,77.4%
CC(=O)Oc1ccccc1C(=O)Nc1ncc([N+](=O)[O-])s1,13.1%,7.09% (active),51.3%,63.3%,55.2%,85.5%,26.2%,5.56% (active),15.6%,20.6%
CS(=O)(=O)c1ccc(C(=O)N/N=C/c2ccc3c(c2)OCO3)cc1,110%,102%,93.8%,116%,109%,107%,113%,99.4%,100%,110%
CNC1=C([N+](=O)[O-])C(c2ccccc2O)C(C#N)=C(c2cccs2)O1 (stereo not given),48.6%,100%,94.2%,104%,82.4%,94.5%,90.3%,92%,92.3%,102%
c1coc(CNc2c3ccccc3nc3ccccc23)c1,34%,56.6%,47.5%,76.4%,56.2%,70.9%,61.8%,96.9%,84%,44.8%
O/N=C1\c2ccccc2-c2ccc(Br)cc21,102%,105%,105%,113%,104%,113%,116%,118%,158%,115%
Brc1ccsc1Br,107%,103%,122%,106%,107%,94.8%,103%,122%,129%,116%
COc1ccc(C(=O)OC2C(OC3C(O)COC(O[C@H]4C[C@H]5[C@@H]6CC=C7C[C@@H](O)CC[C@]7(C)[C@H]6CC[C@]5(C)[C@H]4[C@H](C)C(=O)CCC(C)C)C3OC(=O)C(C)C)OCC(O)C2O)cc1 (stereo not given in full),5.59% (active),-27.4% (active),36.3%,42%,60.9%,-21.1% (active),37.2%,60.5%,-2.09% (active),75%
Cc1ccc2c(C)c3c(ccc4ccccc43)c[n+]2c1,58.2%,47.8%,52.5%,90.3%,56.3%,83.8%,60.6%,53.2%,77.8%,95.9%
C/C(=N\NC(=O)CSc1nc2ccccc2c(=O)n1CCc1ccc(S(N)(=O)=O)cc1)c1ccc(Br)cc1,51.1%,49.7%,34.6%,111%,71.3%,96.4%,100%,128%,90.8%,79.1%
CCCC(CCC)(C(N)=O)C(=O)O,111%,112%,102%,99.6%,101%,105%,119%,110%,106%,107%
COc1ccc2[nH]cc(C3(c4c[nH]c5ccc(OC)cc45)C(=O)Nc4ccc(F)cc43)c2c1,11.8%,40.9%,94.4%,94.1%,86.7%,94.5%,74.2%,86.6%,73.4%,94%
C#CCNc1nc(NCCNC(=O)CCl)nc(N(C)CCCCc2ccccc2)n1,62.1%,89.2%,101%,109%,96.6%,101%,78.9%,94.3%,94.2%,102%
CCCCCCCCCCCCC1CCC(=O)O1 (stereo not given),93.6%,97.4%,108%,85.4%,94.1%,102%,86.7%,105%,108%,100%
C=C1C(=O)O[C@H]2[C@H]1CC/C(COC(=O)NCc1c[nH]c3ccc(OC)cc13)=C\CC[C@@]1(C)O[C@@H]21,8.82% (active),-25.8% (active),21.3%,45.2%,19.9%,68.3%,-21.7% (active),-84.2% (active),61.8%,73.1%
O=C(/C=C/c1ccccc1Br)c1cccc(OCCCCOc2cccc(C(=O)/C=C/c3ccccc3Br)c2)c1,31.8%,-11.7% (active),102%,105%,101%,104%,92.4%,108%,102%,102%
COc1cc(OC)cc(-c2ccc(-c3ccc(C(=N)N)s3)s2)c1,-47.3% (active),-62.9% (active),-58.8% (active),-81% (active),-54.2% (active),-92.4% (active),-67.2% (active),-42.9% (active),-40.4% (active),-58% (active)
